What all share (format): functional
Experiment [1] deals with Plasmodium falciparum. Put plainly: GSK_TCMDC: Inhibition of Plasmodium falciparum 3D7 in whole red blood cells, using parasite LDH activity as an index of growth. Test compounds present at 2uM.
Experiment [2] deals with Plasmodium falciparum. In words: GSK_TCMDC: Inhibition of Plasmodium falciparum Dd2 in whole red blood cells, using parasite LDH activity as an index of growth. Test compounds present at 2uM.
Experiment [3] relates to HepG2. In words: GSK_TCMDC: Percent inhibition of human HepG2 cell line. Test compounds present at 10uM.

These results are taken from ChEMBL document CHEMBL1157539, “Thousands of chemical starting points for antimalarial lead identification” (Nature, 2010).

Turning to `O=C(Nc1ccc(Cl)cc1)c1ccc(CN2CCCN(Cc3cccc(F)c3)CC2)cc1.O=C(O)C(F)(F)F`, the Inhibition is listed as 91% in experiment [1], 8% in experiment [2] and 59% in experiment [3].

For `COc1cc(Cc2cnc(N)nc2N)cc(OCC(C)(C)C(=O)O)c1OC`, the values for the Inhibition in experiment [1], in experiment [2] and in experiment [3] were 89%, 0% and 0%, respectively.

For `O=C(O)C(F)(F)F.c1ccc(-n2ncc(CNCc3ccc(-c4ccc(-c5nc6ccccc6[nH]5)s4)cc3)n2)cc1`, the Inhibition came out at 93% in experiment [1], 46% in experiment [2] and 27% in experiment [3].

Turning to `O=C(/C=C/c1ccc(Cl)c(Cl)c1)NCCCCCN1CCCN(C(=O)Nc2ccc(Br)cc2)CC1`, the Inhibition is reported as 99% in experiment [1], 0% in experiment [2] and 38% in experiment [3].

In the case of `COc1ccc(C(C(=O)NC2CCN(C[C@H](O)c3ccnc4ccc(OC)cc34)CC2)N2CCN(c3ccc(Cl)c(Cl)c3)CC2)cc1` (some centres not stated), the Inhibition in experiment [1] was determined as 100%; in experiment [2], 79%; in experiment [3], 12%.

For the compound `O=C(Cn1cc(C(F)(F)F)cc(Cl)c1=O)N1CCN(S(=O)(=O)c2ccc(Cl)cc2)CC1`, the results for the Inhibition in experiment [1], in experiment [2] and in experiment [3] were 99%, 69% and 14%, respectively.

Take `Cc1ccc(CN2CCCN(Cc3cccc(NC(=O)c4ccc(Cl)c(Cl)c4)c3)CC2)cc1.O=C(O)C(F)(F)F`: the figures for the Inhibition in experiment [1], in experiment [2] and in experiment [3] were 96%, 18% and 32%, respectively.

Turning to `Br.CC1(C)NC(N)=NC(=N)N1OCCCc1cccc(C(F)(F)F)c1`, the Inhibition worked out at 95% in experiment [1], 95% in experiment [2] and 62% in experiment [3].

As to `Cc1cc(N[C@@H](Cc2ccccc2)C(=O)NCCOc2ccccc2)nc(NCc2ccccc2C)n1.O=C(O)C(F)(F)F`, the figures for the Inhibition in experiment [1], in experiment [2] and in experiment [3] were 100%, 80% and 32%, respectively.

Turning to `CCN(CC)Cc1cc(Nc2ccnc3cc(Cl)ccc23)ccc1O.Cl.Cl.Cl`, the Inhibition in experiment [1] is 100%; in experiment [2], 99%; in experiment [3] it was 0%.

Take `COc1ccc(CN(C)CCCc2ccc(NC(=O)Cc3ccc4nc(-c5ccccc5)ccc4c3)cc2)cc1OC`: the Inhibition in experiment [1] is 98%; in experiment [2], 0%; in experiment [3] it was 10%.

`COc1ccc2nc(C)cc(N/N=C/c3cccc([N+](=O)[O-])c3)c2c1`: the Inhibition in experiment [1] turned out to be 100%; in experiment [2] it was 97%; in experiment [3], 6%.

Turning to `COc1cc(OC)c(NC(=O)Nc2ccnc3ccccc23)cc1Cl`, the values for the Inhibition in experiment [1], in experiment [2] and in experiment [3] were 97%, 9% and 19%, respectively.

`CN(CCCN(C)c1cc(NC(=O)c2ccc(F)cc2)ccn1)Cc1cccc(O)c1.O=C(O)C(F)(F)F`: the Inhibition is on record as 90% in experiment [1], 0% in experiment [2] and 2% in experiment [3].

For `COc1ccc(COc2cc(NCCCN)nc3ccccc23)cc1`, the Inhibition in experiment [1] was 100%; in experiment [2], 5%; in experiment [3], 3%.

With `O=c1cc(NCCCNC2CCOc3c(Cl)cccc32)[nH]c2ccccc12` (configuration not stated), the Inhibition was 96% in experiment [1], 27% in experiment [2] and 0% in experiment [3].

As to `COc1cc(F)c2ncc(Cl)c([C@H](O)CN3CCC(NCc4cc5c(cn4)OCCO5)CC3)c2c1.Cl`, the Inhibition in experiment [1] came out at 100%; in experiment [2], 49%; in experiment [3] it was 10%.

`O=C(Cn1cc(C=C2SC(=NC3CCCC3)N(C3CCCC3)C2=O)c2ccccc21)N1CCCC1`: the Inhibition in experiment [1] amounted to 100%; in experiment [2] it was 100%; in experiment [3], 5%.

With `CC(C)C[C@H](NC(=O)c1ccc(OCCN2CCOCC2)cc1)C(=O)N[C@H](/C=N/N(C)C(=O)c1ccccc1)CCc1ccccc1`, the Inhibition is 91% in experiment [1], 72% in experiment [2] and 8% in experiment [3].

As for `Cc1cc(O)c(C(C)C)cc1C1(c2cc(C(C)C)c(O)cc2C)OC(=O)c2ccccc21`, the Inhibition is 95% in experiment [1], 18% in experiment [2] and 8% in experiment [3].

As to `CCCOc1ccc(-c2nonc2NC(=O)c2cccc(OC)c2)cc1OCCC`, the figures for the Inhibition in experiment [1], in experiment [2] and in experiment [3] were 94%, 100% and 18%, respectively.

On to `CCCCCCCN(Cc1ccc(OC(C)(C)C(=O)OCC)cc1)C(=O)Nc1ccccc1OCC`, for which the Inhibition in experiment [1] was determined as 93%; in experiment [2], 94%; in experiment [3] it was 0%.

In the case of `COc1ccc(NC(=O)Nc2cccc(-c3ccncc3)c2)cc1N1CCN(C)CC1`, the values for the Inhibition in experiment [1], in experiment [2] and in experiment [3] were 98%, 57% and 9%, respectively.

`Cc1cc(N(C)C)nc(Nc2ccc(NC(=O)C(C)Oc3ccccc3)cc2)n1` (configuration not stated): the Inhibition in experiment [1] came out at 98%; in experiment [2], 30%; in experiment [3], 2%.

Consider `CN(C)c1ccc(C(c2ccc(N(C)C)cc2)c2cc([N+](=O)[O-])ccc2Cl)cc1`, for which the Inhibition in experiment [1] was 96%; in experiment [2], 67%; in experiment [3] it was 0%.

With `Br.CC1(C)NC(N)=NC(=N)N1OCCSCc1cc(Cl)sc1Cl`, the results for the Inhibition in experiment [1], in experiment [2] and in experiment [3] were 93%, 72% and 70%, respectively.

Regarding `Cc1nc(-c2ccc(C#N)cc2)sc1C(=O)NCCCCN1CCC(c2ccc3c(c2OCCO)CCCC3)CC1.Cl`, the Inhibition in experiment [1] came out at 99%; in experiment [2], 10%; in experiment [3] it was 14%.

Regarding `CN(C)Cc1cccc(-c2ccc3ccnc(N)c3c2)c1`, the figures for the Inhibition in experiment [1], in experiment [2] and in experiment [3] were 99%, 74% and 21%, respectively.

As to `COc1ccc(CNCc2ccc(F)cc2)cc1-c1ccc(S(=O)(=O)NCCN2CCCC2)s1.O=C(O)C(F)(F)F`, the Inhibition in experiment [1] is 100%; in experiment [2], 65%; in experiment [3] it was 61%.
